Inconclusive results are not listed. Active and inactive are the calls of the source. The call rests on the fitted dose curve; in most records, active means well fitted curve in either direction with a large enough effect (not every such curve was filed as active); inconclusive means small, poorly fitted or top-dose-only effect, or another doubt; inactive means flat fitted curve, though single readings scatter.
On the % scale 0 is the no-effect control and ±100 the full control effect.

This assay can be described thus: NFAT Signaling Pathway (AID 444). As to conditions: Jurkat NFAT-bla M1, carbachol, beta-lactamase ratio, 5 h; series mostly up to 17.2 µM; activity change, negative = inhibition: at the top concentration. The text has this:
NCGC Assay Overview: The nuclear factor of activated T cells (NFAT) family of transcription factors has been found primarily in most immune system cells and some other non-immune cells. NFAT plays the immunomodulatory role, primarily in T-cell activation and differentiation. NFAT target genes are also involved in the regulation of apoptosis and differentiation in non-immune cell types. The NFAT sequence was engineered to the upstream of the ?-lactamase reporter gene and transfected into Jurkat cells with co-transfection of muscarinic receptor1 [provided by Invitrogen Corp]. When an extracellular stimulus, such as carbachol, binds to the GPCR M1 receptor, it stimulates a signaling cascade that activates NFAT response element and ?-lactamase expression by phosphorylating the NFAT binding protein. This cell based ?-lactamase reporter gene assay can accurately monitor any changes occurring along the NFAT pathway, and can be used for screening small molecule inhibitor or activator upon activation by carbachol EC50 concentration. A small molecular library were screened in a titration series resulting in AC50s (can be either IC50s or EC50s).
NCGC Assay Protocol Summary: The cells were prepared in RPMI 1640 medium containing 0.1% dialyzed FBS and 25 mM HEPES at 1.6 x 10^6cell/ml. The assay was performed in 1536-well plate format as follows: 5 ul of cell preparation 23 nl of compounds 1ul of carbachol (final concentration 1 uM) Briefly centrifuge the plates and incubate at 37 °C for 5 hours 1 ul of CCF4 dye mixture Incubate the plates at RT for 1 hour Read the plate in EnVision plate reader (Ex= 405nm, and Em1=460nm and Em2=530nm). The %Activity was determined from the ratio of 460nm/530nm. Data normalization and AC50 calculations were accomplished using GeneData software.
As for `CC(C)(C)c1ccc(C(O)CCCN2CCC(C(O)(c3ccccc3)c3ccccc3)CC2)cc1` (configuration not stated), the “activity change, negative = inhibition” value was -2.2% (inactive).
Consider `COCCCCC(=NOCCN)c1ccc(C(F)(F)F)cc1`, for which the outcome was inactive.
On to `O=c1c(-c2ccc(O)cc2)coc2cc(O)ccc12`, for which the “activity change, negative = inhibition” value is -1.89% [at 38 µM] (inactive).
Still for that read-out and setting: with `COc1ccc2c3c1OC1C[C@@H](O)C=C[C@@]31CCN(C)C2` (some centres not stated) the figure was 1.6% (inactive).
On to `O=C1NC(=O)C(c2ccccc2)(c2ccccc2)N1`, for which the result was inactive.
Same read-out and setting: then `CCN(CC)C(=O)c1ccc(O)c(OC)c1`, with “inactive”.
For `COc1cccc(-c2cc(=O)c3ccccc3o2)c1N`, the “activity change, negative = inhibition” value was 4.41% [at 38 µM] (inactive).
Still for that read-out and setting: then `COc1ccccc1N1CCN(CCCNc2cc(=O)n(C)c(=O)n2C)CC1`, with -18.8% (inactive); and `O=C(O)c1cc(O)c2c(c1)C(=O)c1cccc(O)c1C2=O`, with 15.1% (inactive).
On the same count and under the same terms, with `C[N+](C)(C)CC(=O)O` the figure was -4.41% [at 38 µM] (inactive); with `O=C(O)c1cc(-c2ccccc2)nc2ccccc12`, -0.33% (inactive).
On to `c1cc(-c2sc(-c3ccncc3)c(-c3ccncc3)c2-c2ccncc2)ccn1`, for which the “activity change, negative = inhibition” value is -7.05% [at 7.69 µM] (inactive).
As to `Clc1ccc(Cn2c(CN3CCCC3)nc3ccccc32)cc1`, the “activity change, negative = inhibition” value is -28.8% [at 38 µM] (inactive).
In the case of `O=C(O)CCc1nc(-c2ccccc2)c(-c2ccccc2)o1`, the outcome was inactive.
As for `CC(C(=O)O)c1ccc(-c2ccccc2)c(F)c1` (configuration not stated), the “activity change, negative = inhibition” value was 7.83% (inactive).
Turning to `CC(=O)CCCCn1c(=O)c2c(ncn2C)n(C)c1=O`, the result was inactive.
In the case of `CCCCC1C(=O)N(c2ccccc2)N(c2ccccc2)C1=O`, the “activity change, negative = inhibition” value was -24.1% [at 38 µM] (inactive).
The same measure, in the same setting: with `C[C@@H](O)[C@H]1C(=O)N2C(C(=O)O)=C(S[C@@H]3CN[C@H](C(=O)N(C)C)C3)[C@H](C)[C@H]12` the figure was -18.7% (inactive); with `CC(C)NCC(O)COc1cccc2[nH]ccc12` (configuration not stated), 18.9% (inactive).
In the case of `CCN(CC)CCNC(=O)c1ccc(N)cc1`, the result was inactive.
Consider `NCCS`, for which the “activity change, negative = inhibition” value was 3.9% [at 38 µM] (inactive).
For the compound `O=C1NCC2(CCN(CCc3ccccc3)CC2)O1`, the result was inactive.
Consider `C[N+](C)(C)CCCCCC[N+](C)(C)C`, for which the outcome was inactive.
For the compound `CC(=O)c1ccc(S(=O)(=O)NC(=O)NC2CCCCC2)cc1`, the result was inactive.
As for `O=C1C[C@@H](c2ccc(O)cc2)Oc2cc(O)cc(O)c21`, the “activity change, negative = inhibition” value was 12.9% (inactive).
Same read-out and setting: then `CC(=O)N[C@@H](CS)C(=O)O`, with 6.86% (inactive); and `CC/C(=C(\c1ccccc1)c1ccc(OCCN(C)C)cc1)c1ccccc1`, with -28.5% (inactive).
Take `NC(N)=Nc1nc(CSCC/C(N)=N/S(N)(=O)=O)cs1`: the outcome was inactive.
Same read-out and setting: then `CCCNC(=O)NS(=O)(=O)c1ccc(Cl)cc1`, with “inactive”.
Take `CCN1CCC[C@H]1CNC(=O)c1cc(S(N)(=O)=O)ccc1OC`: the “activity change, negative = inhibition” value was -5.87% (inactive).
On the same count and under the same terms, then `COc1ccc(-c2coc3cc(O)cc(O)c3c2=O)cc1`, with 29.8% (inactive); and `Nc1ncnc2c1ncn2[C@@H]1O[C@@H](CO)[C@H](O)[C@H]1O`, with -2.09% (inactive).

These data come from PubChem BioAssay (NCATS).
